Common to all, as to test: DAPPL (digital affinity profiling via proximity ligation, sequencing); 10 mM Tris-HCl pH 7.5, 50 mM NaCl, 1 mM DTT, 4% glycerol, room temperature, 30 min; GST-TFs on glutathione beads, 16-mer random dsDNA library, 0.1% formaldehyde crosslink after washing; high values mean tight binding
Holding throughout (conditions): protein: recombinant; tags: N-terminal GST; dsDNA, one strand shown

The target in one assay is T1, ELK1 (Homo sapiens, UniProt P19419 1-428).
T1 sequence: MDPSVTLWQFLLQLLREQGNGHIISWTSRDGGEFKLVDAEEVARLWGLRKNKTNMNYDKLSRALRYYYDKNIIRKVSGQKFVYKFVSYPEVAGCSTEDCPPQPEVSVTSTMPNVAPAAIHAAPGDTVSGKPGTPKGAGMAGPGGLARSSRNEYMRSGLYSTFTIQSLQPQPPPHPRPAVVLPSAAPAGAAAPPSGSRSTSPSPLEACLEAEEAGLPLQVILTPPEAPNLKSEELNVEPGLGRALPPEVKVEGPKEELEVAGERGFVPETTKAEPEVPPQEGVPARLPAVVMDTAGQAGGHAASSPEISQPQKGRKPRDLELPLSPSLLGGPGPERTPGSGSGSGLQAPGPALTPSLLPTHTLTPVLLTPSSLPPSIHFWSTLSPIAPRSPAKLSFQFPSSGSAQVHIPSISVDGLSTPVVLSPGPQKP
The method, boiled down: (§1)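 Sequencing on an Illumina NextSeq500 followed washing, crosslinking with 0.1% formaldehyde, proximity ligation (BsaI/T4 ligase, 1 h, 37 °C) and PCR amplification of pools that had been incubated for 30 min at room temperature with 200 nmole of a random double-stranded 16-mer DNA library in Tris/NaCl/DTT/glycerol buffer. Each pool held DNA-barcoded human transcription factors, expressed in yeast as GST fusions and captured on glutathione beads, plus a tag-only sample. Binding signal is a hexamer's read frequency for a factor divided by its frequency in the tag-only sample.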

For a further assay, the target named is T2, GABPA (Homo sapiens, UniProt Q06546 1-454).
T2 sequence: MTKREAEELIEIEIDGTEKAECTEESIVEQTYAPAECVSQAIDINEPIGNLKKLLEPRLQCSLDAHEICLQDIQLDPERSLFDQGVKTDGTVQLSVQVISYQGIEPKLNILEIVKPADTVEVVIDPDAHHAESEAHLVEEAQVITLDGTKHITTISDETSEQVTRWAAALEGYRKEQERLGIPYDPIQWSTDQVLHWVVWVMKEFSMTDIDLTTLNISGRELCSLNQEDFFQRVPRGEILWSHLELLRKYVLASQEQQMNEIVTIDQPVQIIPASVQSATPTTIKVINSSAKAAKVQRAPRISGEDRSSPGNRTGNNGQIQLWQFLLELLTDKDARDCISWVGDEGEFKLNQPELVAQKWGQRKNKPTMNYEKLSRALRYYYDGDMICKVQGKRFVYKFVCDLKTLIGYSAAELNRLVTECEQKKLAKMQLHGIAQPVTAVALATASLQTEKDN
Put shortly: as §1

In the next assay the target is T3, ERG (Homo sapiens, UniProt P11308 1-479).
T3 sequence: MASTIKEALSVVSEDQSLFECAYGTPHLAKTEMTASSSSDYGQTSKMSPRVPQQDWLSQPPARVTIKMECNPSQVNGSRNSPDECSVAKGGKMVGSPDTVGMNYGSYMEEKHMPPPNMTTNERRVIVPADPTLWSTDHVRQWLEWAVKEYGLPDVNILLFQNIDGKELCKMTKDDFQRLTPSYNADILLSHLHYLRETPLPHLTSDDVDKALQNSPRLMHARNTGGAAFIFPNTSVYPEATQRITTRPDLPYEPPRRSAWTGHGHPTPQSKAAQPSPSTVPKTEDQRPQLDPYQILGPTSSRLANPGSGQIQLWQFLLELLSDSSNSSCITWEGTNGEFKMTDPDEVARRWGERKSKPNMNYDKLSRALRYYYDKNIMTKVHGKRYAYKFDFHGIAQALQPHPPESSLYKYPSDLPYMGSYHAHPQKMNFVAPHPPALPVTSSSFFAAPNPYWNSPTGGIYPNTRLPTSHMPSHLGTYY
The method, boiled down: as §1

Another assay has as its target ELF1 (Homo sapiens, UniProt P32519 1-619). Put shortly:
as §1

A further assay concerns the target T4, EHF (Homo sapiens, UniProt Q9NZC4 1-300).
T4 sequence: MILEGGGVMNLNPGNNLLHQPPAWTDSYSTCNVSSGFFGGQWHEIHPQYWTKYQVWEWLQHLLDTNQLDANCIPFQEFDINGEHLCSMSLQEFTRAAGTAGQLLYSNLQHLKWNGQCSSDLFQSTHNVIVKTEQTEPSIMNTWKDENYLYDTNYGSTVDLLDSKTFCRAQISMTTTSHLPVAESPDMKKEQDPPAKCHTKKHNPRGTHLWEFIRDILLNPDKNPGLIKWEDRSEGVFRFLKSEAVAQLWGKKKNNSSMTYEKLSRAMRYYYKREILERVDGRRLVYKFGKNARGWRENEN
The method, boiled down:
as §1

For the next assay, the target named is SPIB (Homo sapiens, UniProt Q01892 1-262). Put shortly: as §1
Chain of SPIB (Q01892 whole entry): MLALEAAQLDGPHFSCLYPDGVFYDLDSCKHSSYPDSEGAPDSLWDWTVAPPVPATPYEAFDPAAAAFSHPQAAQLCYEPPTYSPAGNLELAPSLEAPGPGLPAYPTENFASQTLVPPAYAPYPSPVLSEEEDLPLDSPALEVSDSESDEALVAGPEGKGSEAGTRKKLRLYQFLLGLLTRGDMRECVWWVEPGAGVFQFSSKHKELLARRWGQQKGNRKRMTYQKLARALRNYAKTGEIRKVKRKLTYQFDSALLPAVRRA
A further assay concerns the target T5, ELK3 (Homo sapiens, UniProt P41970 1-407).
T5 sequence: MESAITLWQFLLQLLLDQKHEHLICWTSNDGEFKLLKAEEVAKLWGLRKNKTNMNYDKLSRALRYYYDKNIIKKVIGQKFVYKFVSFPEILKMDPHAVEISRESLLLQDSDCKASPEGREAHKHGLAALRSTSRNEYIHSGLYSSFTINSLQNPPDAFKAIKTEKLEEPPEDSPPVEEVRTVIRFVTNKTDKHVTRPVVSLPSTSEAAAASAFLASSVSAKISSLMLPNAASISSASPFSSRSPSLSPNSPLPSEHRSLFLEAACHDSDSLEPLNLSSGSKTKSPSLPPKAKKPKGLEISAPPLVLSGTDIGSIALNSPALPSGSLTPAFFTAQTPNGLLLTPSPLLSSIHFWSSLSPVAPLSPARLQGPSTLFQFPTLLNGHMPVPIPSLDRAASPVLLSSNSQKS
The method, boiled down:
as §1

In a further assay the target is T6, SPIC (Homo sapiens, UniProt Q8N5J4 1-248).
T6 sequence: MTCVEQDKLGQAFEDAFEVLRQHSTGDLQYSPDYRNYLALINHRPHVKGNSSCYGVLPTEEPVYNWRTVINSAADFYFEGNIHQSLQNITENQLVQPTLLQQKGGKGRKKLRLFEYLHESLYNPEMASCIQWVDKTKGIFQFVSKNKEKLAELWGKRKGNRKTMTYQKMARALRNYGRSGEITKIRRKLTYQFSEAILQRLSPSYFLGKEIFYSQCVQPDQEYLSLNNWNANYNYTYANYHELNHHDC
Put shortly:
as §1

The target of the next assay is ELF4 (Homo sapiens, UniProt Q99607 1-663). Put shortly:
as §1

The values below come from paper PMC7862700, “An all-to-all approach to the identification of sequence-specific readers for epigenetic DNA modifications on cytosine”.

Chain of ELF1 (P32519 whole entry): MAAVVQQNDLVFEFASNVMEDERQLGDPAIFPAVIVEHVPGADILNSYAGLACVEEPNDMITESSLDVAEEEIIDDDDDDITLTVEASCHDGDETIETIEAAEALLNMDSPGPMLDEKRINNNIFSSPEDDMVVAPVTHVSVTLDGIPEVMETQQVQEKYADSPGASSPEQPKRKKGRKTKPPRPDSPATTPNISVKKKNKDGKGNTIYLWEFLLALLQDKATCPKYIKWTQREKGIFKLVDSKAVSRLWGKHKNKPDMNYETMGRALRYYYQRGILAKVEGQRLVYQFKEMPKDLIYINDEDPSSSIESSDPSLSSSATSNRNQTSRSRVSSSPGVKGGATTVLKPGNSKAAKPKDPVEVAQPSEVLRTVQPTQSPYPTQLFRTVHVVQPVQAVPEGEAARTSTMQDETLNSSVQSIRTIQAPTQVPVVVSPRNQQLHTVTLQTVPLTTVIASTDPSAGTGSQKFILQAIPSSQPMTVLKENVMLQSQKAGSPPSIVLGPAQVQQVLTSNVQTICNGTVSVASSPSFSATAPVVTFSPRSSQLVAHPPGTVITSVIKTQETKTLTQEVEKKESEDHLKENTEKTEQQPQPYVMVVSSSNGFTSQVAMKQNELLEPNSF
Chain of ELF4 (Q99607 whole entry): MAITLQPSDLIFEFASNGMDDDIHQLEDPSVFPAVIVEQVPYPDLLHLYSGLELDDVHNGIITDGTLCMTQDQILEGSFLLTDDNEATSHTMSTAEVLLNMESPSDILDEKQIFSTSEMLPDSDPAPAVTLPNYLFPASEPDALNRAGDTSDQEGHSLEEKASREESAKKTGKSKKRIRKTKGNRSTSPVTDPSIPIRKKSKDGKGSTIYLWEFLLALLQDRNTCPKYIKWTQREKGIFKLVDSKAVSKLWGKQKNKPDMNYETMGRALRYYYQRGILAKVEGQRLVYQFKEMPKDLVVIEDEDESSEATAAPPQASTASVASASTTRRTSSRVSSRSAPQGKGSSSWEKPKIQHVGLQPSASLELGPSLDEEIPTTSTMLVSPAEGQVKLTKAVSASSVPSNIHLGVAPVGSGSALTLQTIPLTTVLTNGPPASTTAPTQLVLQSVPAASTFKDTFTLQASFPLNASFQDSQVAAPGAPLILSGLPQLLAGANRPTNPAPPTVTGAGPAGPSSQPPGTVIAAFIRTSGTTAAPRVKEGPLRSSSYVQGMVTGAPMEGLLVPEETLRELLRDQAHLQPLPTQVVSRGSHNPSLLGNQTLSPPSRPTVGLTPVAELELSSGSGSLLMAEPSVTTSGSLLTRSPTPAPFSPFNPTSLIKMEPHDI

In the case of GCTGGT, the binding signal in the assay with ELK1 was 1.23 fold enrichment (6-mer frequency, TF over GST control); with GABPA, 1.15 fold enrichment (6-mer frequency, TF over GST control); with ERG, 1.28 fold enrichment (6-mer frequency, TF over GST control); with ELF1, 1.04 fold enrichment (6-mer frequency, TF over GST control); with EHF, 1.2 fold enrichment (6-mer frequency, TF over GST control); with SPIB, 1.18 fold enrichment (6-mer frequency, TF over GST control). In addition, the binding signal with ELK3 was 1.19 fold enrichment (6-mer frequency, TF over GST control); in the assay with SPIC, 1.08 fold enrichment (6-mer frequency, TF over GST control); in the assay with ELF4, 1.11 fold enrichment (6-mer frequency, TF over GST control).
